# High-throughput results as filed in PubChem BioAssay.
# VACV mCherry inh: vaccinia inhibition (mCherry reporter); Vaccinia virus mCherry reporter infection, fluorescence; Potency, µM (doses to about 36.5 µM), for the others: at the highest dose activity change, negative = inhibition, usual class: inhibitors; 0.63% of 310,000 active; AID 720579; calls by dose curve; tested in A549 cells; note: nearly all actives have a fitted effect of over 35% in size
# AmpC no deterg: blocks E. coli AmpC beta-lactamase in detergent-free assay; P00811; AmpC nitrocefin hydrolysis, absorbance 480 nm, 0.0001% Triton; Potency, µM (highest dose often 57.1 µM), for the others: at the highest dose activity change, negative = inhibition, most hits filed as inhibitors; 0.52% of 330,000 active; AID 485341;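 note: plate controls were no compound for no effect and no enzyme for full effect; nearly all actives have a fitted effect of over 20% in size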
# Target sequence (P00811 whole entry, looked up): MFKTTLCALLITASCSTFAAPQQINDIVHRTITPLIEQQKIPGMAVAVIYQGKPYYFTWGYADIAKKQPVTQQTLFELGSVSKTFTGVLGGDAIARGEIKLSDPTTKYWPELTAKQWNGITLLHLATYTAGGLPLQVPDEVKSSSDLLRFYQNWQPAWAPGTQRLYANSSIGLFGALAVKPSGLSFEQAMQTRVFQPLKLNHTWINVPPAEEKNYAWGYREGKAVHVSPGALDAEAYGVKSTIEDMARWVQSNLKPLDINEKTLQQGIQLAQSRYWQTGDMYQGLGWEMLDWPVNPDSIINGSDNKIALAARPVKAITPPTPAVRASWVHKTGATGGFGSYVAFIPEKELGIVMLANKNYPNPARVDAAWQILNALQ
#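 20 mM phosphate pH 7.0 + 0.01% (detergent screen) or 0.0001% Triton X-100; 5.3 nM AmpC reagent; cpd preinc 15 min RT; nitrocefin (800 uM stock) to start; A480 q20 s × 4 min; Activity was normalised to no-enzyme and no-compound control wells.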
# AmpC inh detg: AmpC beta-lactamase inhibition with detergent present; P00811; AmpC hydrolysis of nitrocefin, absorbance 480 nm, 0.01% Triton; Potency, µM (series often up to 114 µM), inactives show top-dose activity change, negative = inhibition, most hits filed as inhibitors; 0.041% of 370,000 active; AID 485294;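 note: 0% = no-compound wells and -100% = no-enzyme wells; nearly all actives have a fitted effect of over 25% in size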
#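 20 mM phosphate pH 7.0 + 0.01% (detergent screen) or 0.0001% Triton X-100; 5.3 nM AmpC reagent; cpd preinc 15 min RT; nitrocefin (800 uM stock) to start; A480 q20 s × 4 min; Activity was normalised to no-enzyme and no-compound control wells.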
# Vaccinia Venus: inhibitors of vaccinia virus (Venus reporter); Potency, µM (titrated, usually from 36.5 µM), for the others: at the highest dose activity change, negative = inhibition, usual class: inhibitors; 0.46% of 330,000 active; Vaccinia virus Venus reporter expression, fluorescence; calls by dose curve; tested in A549 cells; note: nearly all actives have a fitted effect of over 30% in size
# * hit, by the source's call; i = inactive; ? = inconclusive; . = not tested or not shown; ! = not confirmed by another sample. Rows were chosen to be rich in hits. Some 1.1% of all compounds tested hit in one or more screens of this group. Unless noted, calls come from the whole dose curve; as a rule, active = well fitted curve in the direction sought with a large enough effect; inconclusive = small, poorly fitted or top-dose-only effect, or another doubt; inactive = no such curve, though single readings can be large; an effect the other way counts as inactive or inconclusive. Unless noted, % is set by controls: 0 for no effect and ±100 for the full control effect; potency is the fitted concentration of half-maximal effect.
SMILES,VACV mCherry inh,AmpC no deterg,AmpC inh detg,Vaccinia Venus
COc1ccc(F)c(CN2CCOc3ccc(CN4CCC(O)(c5cccnc5)CC4)cc3C2)c1,-19.6%,.,.,-8.2%
CO[C@H]1[C@H](NC(=O)c2ccco2)c2ccccc2C12CCN(Cc1cnc(N(C)C)s1)CC2,-4.7%,.,.,-0.6%
COc1ccccc1N1CCN(c2ncnc3c2cnn3-c2cc(Cl)ccc2C)CC1,10µM*,.,4.7%,10µM*
NC(=S)N/N=C/c1ccc(-c2ccc(Cl)c(Cl)c2)o1,.,-51.5%,?,?
COc1ccc2nc(C)cc(N/N=C/c3ccccc3)c2c1,14.1µM*,-2.9%,-5.9%,?
NC(=O)c1ncn(C2OC(CO)C(O)C2O)c1N (stereo unspecified),-13.1%,.,.,-8.2%
Cc1cccc2nc(-c3ccccn3)c(Nc3ccc(F)cc3)n12,10µM*,.,20.0%,?
Cc1ccc(Cl)cc1NC(=O)c1ccc(Cn2cc(Cl)cn2)cc1,-10.1%,11.2µM*,-9.7%,?
COc1ccccc1N1CCN(C(=O)c2ccc(C(C)(C)C)cc2)CC1,11.2µM*,102.4%,-11.2%,10µM*
Cc1nc2ccccn2c1C(=O)N/N=C/c1ccc([N+](=O)[O-])o1,?,-23.5%,-7.5%,7.08µM*
COc1cccc(NS(=O)(=O)c2ccc3[nH]cc(C(=O)NCCc4ccccc4)c(=O)c3c2)c1,-4.8%,.,1.5%,-5.3%
O=Nc1ccc(/C=C/c2ccnc3ccccc23)cc1,-13.9%,.,.,-10.7%
CC(=O)OC(C)(C)/C=C/C(=O)[C@](C)(O)[C@H]1[C@H](O)C[C@@]2(C)[C@@H]3CC=C4[C@H](C[C@H](O)C(=O)C4(C)C)[C@]3(C)C(=O)C[C@]12C,?,155.1%,?,8.91µM*
Cc1ccc(Cl)cc1N1CCN(C(=O)C2CCN(c3nnc(-n4cccc4)s3)CC2)CC1,.,1.78µM*,?,.
CCCCCc1ccc(OCCC[n+]2ccccc2)c(CCCCC)c1,10µM*,153.8%,-7.3%,10µM*
CCc1cccc(CC)c1NC(=S)NCCc1ccc(O)c(O)c1,.,-39.3%,-7.4%,.
COc1cc(/C=N/NC(=O)c2cccc(N3CCCC3=O)c2)ccc1O,i,-12.9%,0.3%,-11.0%
Nc1nc(-c2ccccc2)c(-c2ccccc2)s1,-11.3%,-30.6%,?,-8.2%
Cc1cccnc1-c1cccc2c1OC(CNC(=O)Cc1c(C)noc1C)C2 (stereo unspecified),-9.6%,.,.,-0.3%
CCOC(=O)C(C)Oc1cccc2c(=O)n(CC(=O)NCc3ccc4c(c3)OCO4)ccc12 (stereo unspecified),100µM*,21.7%,-7.2%,?
O=C(COc1cccc(F)c1)Nc1nc(-c2ccccn2)cs1,11.2µM*,.,.,?
Fc1ccc(CSc2ncnc3nc[nH]c23)cc1,i,1.58µM*,?,-5.0%
Cc1cccc(C(=O)Oc2ccc(/C=N/NC(=O)c3ccccc3O)cc2)c1,-29.8%,-29.2%,4.5%,-9.4%
Cc1cccc(N=C2CSC(=O)N2)c1,-14.5%,-4.5%,-10.6%,-2.1%
Cc1cc(O)c(C(=O)/C=C/c2cccc([N+](=O)[O-])c2)c(=O)o1,i,14.1µM*,1.4%,-10.8%
SMILES,VACV mCherry inh,AmpC no deterg,AmpC inh detg,Vaccinia Venus
O=C(C[n+]1cccc2cccc(O)c21)c1ccccc1,-1.3%,.,.,20.7%
COc1cc(CN2CCC3(CCC(CNC(=O)c4cc(C)nn4C)O3)CC2)ccc1F (stereo unspecified),i,.,.,-21.0%
COc1cc2c(NC3CCN(C)CC3)nc(N3CCCN(C)CC3)nc2cc1OCCCCCN,-23.5%,.,.,?
Cc1cc(C(=O)NCC2CCC3(CCN(Cc4ccc5ccccc5c4)CC3)O2)n(C)n1 (stereo unspecified),-7.7%,.,.,-29.1%
OC1CCN(Cc2ccc3c(c2)CN(Cc2ccc(Oc4ncccn4)cc2)CCO3)CC1,i,.,.,-16.3%
Cc1nc2ccccn2c1C(=O)N/N=C/c1ccc([N+](=O)[O-])cc1,-10.1%,-8.4%,-0.7%,-3.5%
CCOC(=O)c1sc(NC(C)=O)cc1C,i,-1.9%,?,-24.8%
CSc1nsc(/C=C/Nc2ccc(F)cc2)c1C#N,-6.2%,-46.0%,0.1%,8.5%
CCOc1cc(/C=N/NC(N)=S)cc(Br)c1OCc1ccccc1C,.,-10.9%,-2.7%,.
Fc1ccc(NC(=S)Nc2ccc(F)c(Cl)c2)cc1Cl,?,-48.9%,-9.8%,10µM*
Cc1c(C(=O)NCC2(N3CCOCC3)CCCCCC2)cnn1-c1nccc(-c2ccccc2F)n1,-6.4%,.,.,-12.7%
Nc1ccn(C2OC(CO)C(O)C2O)c(=O)n1 (stereo unspecified),0.0891µM*!,.,.,-25.5%
CCCn1c(SCC(=O)N2c3ccccc3Sc3ccccc32)nc2c1c(=O)n(C)c(=O)n2C,.,-10.8%,-0.7%,.
O=S(=O)(CCc1nnc(-c2ccccc2)o1)c1ccc2ccccc2c1,.,-15.0%,-11.6%,2.82µM*
O=C(Nc1cccc(/C=C/c2ccccn2)c1)c1ccc(-n2cncn2)c([N+](=O)[O-])c1,14.1µM*,?,-8.9%,?
NC(=S)N/N=C\c1ccc(-c2cccc(Cl)c2Cl)o1,.,-47.4%,-14.1%,6.31µM*
Cc1sc2ncnc(N/N=C/c3ccccc3O)c2c1C,3.55µM*,30.8%,?,?
CC(C)[C@H](NC(=O)c1ccccc1Cl)C(=O)Nc1nc(-c2ccccn2)cs1,?,-10.0%,9.6%,?
O=C(Nc1ccc(F)cc1)c1cc(S(=O)(=O)N2CCCCC2)cs1,.,22.4µM*,4.0%,.
COc1ccc(CNC(=O)c2cnn(-c3nccc(-c4ccco4)n3)c2C)cc1OC,?,.,.,-14.0%
O=C(c1ccc(Cl)cc1)c1c[nH]c(C(=O)NNc2cccc(Cl)n2)c1,?,-30.3%,-0.7%,11.2µM*
O=Nc1c(-c2ccccc2)n(O)[n+]([O-])c1-c1ccccc1,?,.,.,11.2µM*
COc1ccc(-c2nc3cc(C)ccc3cc2CN(C(=O)c2cc(C)nn2C)C2CC2)cc1OC,-14.1%,.,.,-17.3%
COc1ccc2[nH]cc(C(=O)CNc3nccs3)c2c1,-27.3%,.,.,-25.1%
COc1ccc(S(=O)(=O)N2Cc3ccccc3CC2C(=O)Nc2ccc(O)cc2)cc1OC (stereo unspecified),i,0.708µM*,?,8.9%
C=CC(=O)Nc1ccc(Nc2nc(NC3CCC(N(C)C)CC3)nc3c2ncn3C(C)C)cc1 (stereo unspecified),?,-7.8%,.,1.12µM*
